Source: the supplement of paper PMC8253809
Values joined by “and” are separate entries in the source; they are usually repeats but may differ in a detail not shown here. Equal values may be shown once.

Columns and labels:
Test in all cases: growth inhibition (% activity, log2 RLU normalised to DMSO / staurosporine); higher = more growth inhibition
Conditions in all cases: 33 µM
[1] = test system: DIPGX29 (H3.3 K27M diffuse intrinsic pontine glioma line)
How it was run: (§1)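 In triplicate, pHGG cell lines and H9-derived neural stem cells were treated for 7 days at 37 °C, 5% CO2 with approved drugs at a single final concentration of about 33 μM, added by pin tool. CellTiter-Glo luminescence, after log2 transformation, was normalised on each plate to % activity between solvent and positive control wells. Growth inhibition is reported as the median across replicates.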

[2] = test system: DIPGX37 (H3.3 K27M diffuse intrinsic pontine glioma line)
How it was run: as §1

[3] = test system: DIPGX7 (H3.3 K27M diffuse intrinsic pontine glioma line)
How it was run: as §1

[4] = test system: DIPGX9 (diffuse intrinsic pontine glioma line)
How it was run: as §1

[5] = test system: HGGX39 (paediatric high-grade glioma line)
How it was run: as §1

[6] = test system: HGGX6 (H3.3 G34R paediatric high-grade glioma line)
How it was run: as §1

[7] = test system: HNSC
How it was run: as §1

[8] = test system: SUDIPGIV (diffuse intrinsic pontine glioma line)
How it was run: as §1

[9] = test system: SUDIPGVI (diffuse intrinsic pontine glioma line)
How it was run: as §1

[10] = test system: SUDIPGXIII (diffuse intrinsic pontine glioma line)
How it was run: as §1

Structure (SMILES)	growth inhibition [1]	growth inhibition [2]	growth inhibition [3]	growth inhibition [4]	growth inhibition [5]	growth inhibition [6]	growth inhibition [7]	growth inhibition [8]	growth inhibition [9]	growth inhibition [10]
Clc1ccc(C(Cn2ccnc2)OCc2csc3c(Cl)cccc23)c(Cl)c1 (stereo not given)	2.06%	3.55%	1.45%	1.99%	8.8%	6.02%	10.7%	13.8%	1.94%	5.27%
Fc1ccc(C(c2ccc(F)cc2)N2CCN(C/C=C/c3ccccc3)CC2)cc1	4.97%	2.42%	6.22%	3.95%	9.77%	2.44%	14.4%	15.8%	5.18%	8.8%
O=C(O)Cc1ccccc1Nc1c(Cl)cccc1Cl	-1.37% and -2.99% and -0.71%	-1.99% and -1.73% and 0.418%	-1.57% and -1.88% and -1.25%	-1.08% and -0.109% and -0.719%	-2.62% and -2.86% and 0.69%	0.514% and 2.52% and -0.0763%	-3.6% and -4.25% and -2.46%	-6.51% and -6.18% and -5.78%	-1.69% and -1.9% and -1.43%	-0.705% and -7.4% and 0.367%
CCCCN1CCCCC1C(=O)Nc1c(C)cccc1C (stereo not given)	-1.45%	-1.09%	-1.58%	0.909%	1.03%	0.943%	-1.77%	-2.22%	-1.08%	7.3%
CNC(=C[N+](=O)[O-])NCCSCc1csc(CN(C)C)n1	-0.765%	-2.32%	-0.581%	0.0593%	0.382%	0.506%	-0.992%	-0.124%	0.207%	0.421%
N=C(N)c1ccc(OCCCCCOc2ccc(C(=N)N)cc2)cc1	12.3%	-2.71%	16.9%	13.9%	42.9%	20.2%	43.6%	45%	44.2%	16.5%
CCNC(=O)CCC/C=C\C[C@@H]1[C@@H](/C=C/[C@@H](O)CCc2ccccc2)[C@H](O)C[C@@H]1O	0.795%	0.309%	1.77%	0.624%	3.66%	1.1%	1.72%	0.456%	0.646%	-0.283%
C[C@@H](CN1CC(=O)NC(=O)C1)N1CC(=O)NC(=O)C1	-0.213%	0.752%	1.24%	0.711%	0.0185%	-0.816%	2.52%	-0.536%	-1.35%	-1.67%
O=c1c(-c2ccc(O)cc2)coc2cc(O)cc(O)c12	0.891%	2.29%	2.16%	4.34%	4.09%	2.54%	3.99%	-1.2%	0.172%	-2.36%
CN(CCOc1ccc(NS(C)(=O)=O)cc1)CCc1ccc(NS(C)(=O)=O)cc1	-2.77%	-1.46%	0.833%	-2.46%	-2.37%	-1.41%	-6.33%	-2.75%	-13.8%	0.844%
NC(=O)C(c1ccccc1)(c1ccccc1)[C@@H]1CCN(CCc2ccc3c(c2)CCO3)C1	2.96%	2.86%	0.954%	1.04%	4.33%	2.82%	1.33%	0.535%	2.52%	0.646%
CCN(CC)CCOc1ccc(C(=C(Cl)c2ccccc2)c2ccccc2)cc1	26.6%	11.7%	45.2%	12.3%	36.3%	28%	63.5%	32.8%	1.14%	0.221%
CO[C@H]1C[C@@H]2CC[C@@H](C)[C@@](O)(O2)C(=O)C(=O)N2CCCC[C@H]2C(=O)O[C@H]([C@H](C)C[C@@H]2CC[C@@H](OC(=O)C(C)(CO)CO)[C@H](OC)C2)CC(=O)[C@H](C)/C=C(\C)[C@@H](O)[C@@H](OC)C(=O)[C@H](C)C[C@H](C)/C=C/C=C/C=C/1C	1.36%	0.103%	4.97%	14%	6.98%	5.24%	3.52%	1.47%	3.49%	-0.989%
CCCNC(C)C(=O)Nc1ccccc1C (stereo not given)	-1.66%	0.68%	-1.19%	-0.603%	0.299%	-0.0141%	-2.37%	-1.79%	-0.942%	-0.434%
CS(=O)(=O)c1ccc([C@@H](O)[C@@H](CO)NC(=O)C(Cl)Cl)cc1	7.76%	3.94%	4.74%	7.6%	16.3%	5.24%	15.1%	35%	5.62%	20%
CN(Cc1cnc2nc(N)nc(N)c2n1)c1ccc(C(=O)N[C@@H](CCC(=O)O)C(=O)O)cc1	1.2%	1.21%	2.57%	0.922%	3.95%	1.8%	2.32%	-0.562%	3.38%	0.468%
C[C@@H](c1ncncc1F)[C@](O)(Cn1cncn1)c1ccc(F)cc1F	0.619%	-0.0255%	0.392%	0.104%	0.756%	-0.00667%	1.22%	-1.27%	-1.71%	-0.404%
